The source of these data is PubChem BioAssay (Tox21).

Values without a mark were called inactive. Results filed as inconclusive are left out. Activity calls are given as the source filed them. Unless noted, calls come from the whole dose curve; as a rule, active = well fitted curve in the direction sought with a large enough effect in the repeat runs; inconclusive = weak or mixed curves; inactive = no such curve, though single readings can be large; an effect the other way counts as inactive or inconclusive.

Assay [1] can be described thus: qHTS assay to identify small molecule agonists of the androgen receptor (AR) signaling pathway in the presence of an antagonist - cell viability counter screen (AID 1259379).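 For activity change, negative = cytotoxicity: MDA-kb2 human breast cancer cells carrying an MMTV luciferase reporter; series mostly up to about 92 µM.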 Note: nearly all actives have a fitted effect of over 25% in size. Note: potency is the fitted concentration of half-maximal effect. The procedure, abridged: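 Each compound was tested at 15 concentrations on MDA-kb2 cells in the presence of 3.0uM nilutamide. Viability was measured by CellTiter-Fluor fluorescence after a 16 hr incubation at 37C in a CO2-free atmosphere.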
Background: In qHTS, concentration-response curves come from the screen itself.

Assay [2] is described as follows: qHTS assay to identify small molecule agonists of the estrogen receptor beta (ER-beta) signaling pathway - cell viability counter screen (AID 1259380). Note: nearly all actives have a fitted effect of over 30% in size. Note: potency is the fitted concentration of half-maximal effect. The method in brief:
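Compounds dissolved in DMSO were pin-transferred onto ER-beta-UAS-bla HEK293T cells that had settled 6 hr, and exposure ran 16 hr at 37C. Following the reporter read, CellTiter-Glo luminescence after 30 min at room temperature indicated cytotoxicity.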

Assay [3] is described as follows: qHTS assay to identify small molecule antagonists of the estrogen receptor beta (ER-beta) signaling pathway - cell viability counter screen (AID 1259382).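 Note: HEK293T cells carrying ER-beta-UAS-bla reporter stimulated with estradiol; series mostly up to about 92 µM; nearly all actives have a fitted effect of over 55% in size.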 The method in brief: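 CellTiter-Glo ATP luminescence measured after the LiveBLAzer read in the same wells; ER-beta-UAS-bla HEK293T cells, 16 hr compound treatment with 1nM 17-beta-estradiol agonist at 37C, 5% CO2.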

Assay [4] can be described thus: qHTS assay to identify small molecule agonists or antagonists of the thyroid stimulating hormone receptor (TSHR) signaling pathway - wild type cell line counter screen (AID 1259384; calls by dose curve). The procedure, abridged:
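Wild-type HEK293 cells were plated 18 h at 37 C/5% CO2, pin-dosed with compound plus Ro20-1724 medium, held 30 min at room temperature, then given cAMP-d2 and anti-cAMP-cryptate; fluorescence was read after 1 h. Fifteen concentrations, triplicate.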

Assay [5] has as its target Thyrotropin receptor (Homo sapiens) (UniProt P16473). Nature of the assay: qHTS assay to identify small molecule antagonists of the thyroid stimulating hormone receptor (TSHR) signaling pathway (AID 1259385; calls by dose curve; note: nearly all actives have a fitted effect of over 20% in size). The procedure, abridged:
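TSHR-HEK293 cells were plated and held 18 h at 37C/5% CO2, then given compound plus Ro20-1724 and stimulated with TSH at 1.5 ng/mL final. After 30 min at room temperature, cAMP was detected with cAMP-d2/anti-cAMP-cryptate (1 h) by fluorescence.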

A short description of assay [6]: qHTS assay to identify small molecule agonists of the estrogen receptor alpha (ER-alpha) signaling pathway in the presence of an antagonist - cell viability counter screen (AID 1259386).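 Note: series mostly up to about 92 µM; cells exposed to compounds for 22 h at 37 °C before the viability read; nearly all actives have a fitted effect of over 30% in size.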 The procedure, abridged:
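Using estrogen-depleted VM7Luc4E2 cells, the 15-concentration compound series was applied together with 10.0nM ICI-182,780 and incubated 22hr at 37C/5% CO2. Cell viability was then scored by CellTiter-Fluor.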

Assay [7] is described as follows: qHTS assay to identify small molecule antagonists of the progesterone receptor (PR) signaling pathway - cell viability counter screen (AID 1346798). Note: series mostly up to about 92 µM; nearly all actives have a fitted effect of over 50% in size. The procedure, abridged:
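PR-UAS-bla HEK293T cells in medium with 2% charcoal-stripped FBS were treated with compounds plus R5020 for 16 hr at 37C. Cell viability was then read by CellTiter-Glo luminescence after 30 min at room temperature in the same wells.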

The nature of assay [8]: qHTS assay to identify small molecule agonists of the progesterone receptor (PR) signaling pathway - cell viability counter screen (AID 1346799; calls by dose curve; note: nearly all actives have a fitted effect of over 45% in size). The procedure, abridged:
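PR-UAS-bla HEK293T cells, 3,000 per well in medium with 2% charcoal-stripped FBS, were preincubated 6 hr at 37C, then exposed to compounds for 16 hr; viability was read as CellTiter-Glo luminescence after 30 min at room temperature.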

A short description of assay [9]: qHTS assay to identify small molecule antagonists of the TGF-beta/Smad signaling pathway - cell viability counter screen (AID 1346824). Note: nearly all actives have a fitted effect of over 50% in size. The procedure, abridged: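 SBE-bla HEK 293T cells were plated overnight at 37 C, then given compounds in DMSO plus TGF-beta1 (added as 0.25 ng/mL solution) for 5 hr. After the bla read, CellTiter-Glo was added to the same wells and luminescence read after 30 min at room temperature.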

A short description of assay [10]: qHTS assay to identify small molecule agonists of the TGF-beta/Smad signaling pathway - cell viability counter screen (AID 1346829). Note: top concentration of the series differs between compounds; nearly all actives have a fitted effect of over 45% in size. The method in brief:
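Luminescence from CellTiter-Glo, read after a 30 min room-temperature incubation, gives cell viability of SBE-bla HEK 293T cells treated 5 hr with compounds at 37 C.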

Assay [11] is described as follows: qHTS assay to identify small molecule agonists of the TGF-beta/Smad signaling pathway (AID 1346859; active = well fitted activation curve with a large enough effect in the signal ratio in the repeat runs, not every such curve was filed as active; the % refers to the signal ratio; note: series mostly up to about 77 µM). The procedure, abridged:
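HEK 293T cells stably carrying a beta-lactamase reporter driven by the Smad binding element were seeded overnight, exposed to DMSO-dissolved compounds for 5 hr at 37 C, 5% CO2, then loaded with FRET substrate for 2 hr at room temperature.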

Assay [12] deals with Thyrotropin-releasing hormone receptor (Homo sapiens) (UniProt P34981). The assay is described as follows: qHTS assay to identify small molecule antagonists of the thyrotropin-releasing hormone receptor (TRHR) signaling pathway (AID 1346877; active = well fitted inhibition curve with a large enough effect in the repeat runs, not every such curve was filed as active; note: series mostly up to about 51 µM). The method in brief: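 Calcium signal in dye-loaded TRHR/HEK293 cells; compounds added 5 min before TRH (1 nM final); fluorescence monitored 3 min at 1 s steps.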

The target is the same in assay [13]. The assay is described as follows: qHTS assay to identify small molecule agonists of the thyrotropin-releasing hormone receptor (TRHR) signaling pathway (AID 1346891; calls by dose curve; note: series mostly up to about 58 µM). The method in brief:
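TRHR-expressing HEK293 cells were plated 18 h at 37 °C/5% CO2, loaded with calcium dye 2 h at 37 °C, then given compound in DMSO; fluorescence was read kinetically for 3 min at 1 s intervals.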

For assay [14], the target named is Estrogen receptor (Homo sapiens) (UniProt P03372). Nature of the assay: qHTS assay to identify small molecule agonists of the estrogen receptor alpha (ER-alpha) signaling pathway in the presence of an antagonist (AID 1259383; calls by dose curve; note: top concentration of the series differs between compounds; nearly all actives have a fitted effect of over 15% in size). The procedure, abridged: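 Luminescent ERE-luciferase reporter, VM7Luc4E2 cells (endogenous ER-alpha); 10.0nM ICI-182,780 final; 15-point compound titration; 22hr at 37C; ONE-Glo, 30min RT.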

The target of assay [15] is Progesterone receptor (Homo sapiens) (UniProt P06401). Nature of the assay: qHTS assay to identify small molecule antagonists of the progesterone receptor (PR) signaling pathway (AID 1346795; active = well fitted inhibition curve with a large enough effect in the signal ratio in the repeat runs, not every such curve was filed as active; the % refers to the signal ratio; note: potency is the fitted concentration of half-maximal effect). The method in brief:
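PR-UAS-bla HEK293T cells carrying a UAS-driven beta-lactamase reporter were plated in medium with 2% charcoal-stripped FBS and rested 6 hr at 37C. Compounds were added with 1 nM R5020 (final) for 16 hr, then FRET substrate loaded 2 hr at room temperature.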

Assay [16] shares this target. Nature of the assay: qHTS assay to identify small molecule agonists of the progesterone receptor (PR) signaling pathway (AID 1346784; calls by dose curve; note: nearly all actives have a fitted effect of over 30% in size). The method in brief: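 PR-UAS-bla HEK 293T cells carrying a UAS-driven beta-lactamase reporter were seeded in medium with 2% charcoal-stripped FBS, preincubated 6 hr at 37C, then exposed to compounds in DMSO for 16 hr; agonism was read by LiveBLAzer B/G FRET fluorescence.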
% is set by controls: 0 for no effect and ±100 for the full control effect.

Thyrotropin receptor (Homo sapiens), sequence (P16473 whole entry, looked up): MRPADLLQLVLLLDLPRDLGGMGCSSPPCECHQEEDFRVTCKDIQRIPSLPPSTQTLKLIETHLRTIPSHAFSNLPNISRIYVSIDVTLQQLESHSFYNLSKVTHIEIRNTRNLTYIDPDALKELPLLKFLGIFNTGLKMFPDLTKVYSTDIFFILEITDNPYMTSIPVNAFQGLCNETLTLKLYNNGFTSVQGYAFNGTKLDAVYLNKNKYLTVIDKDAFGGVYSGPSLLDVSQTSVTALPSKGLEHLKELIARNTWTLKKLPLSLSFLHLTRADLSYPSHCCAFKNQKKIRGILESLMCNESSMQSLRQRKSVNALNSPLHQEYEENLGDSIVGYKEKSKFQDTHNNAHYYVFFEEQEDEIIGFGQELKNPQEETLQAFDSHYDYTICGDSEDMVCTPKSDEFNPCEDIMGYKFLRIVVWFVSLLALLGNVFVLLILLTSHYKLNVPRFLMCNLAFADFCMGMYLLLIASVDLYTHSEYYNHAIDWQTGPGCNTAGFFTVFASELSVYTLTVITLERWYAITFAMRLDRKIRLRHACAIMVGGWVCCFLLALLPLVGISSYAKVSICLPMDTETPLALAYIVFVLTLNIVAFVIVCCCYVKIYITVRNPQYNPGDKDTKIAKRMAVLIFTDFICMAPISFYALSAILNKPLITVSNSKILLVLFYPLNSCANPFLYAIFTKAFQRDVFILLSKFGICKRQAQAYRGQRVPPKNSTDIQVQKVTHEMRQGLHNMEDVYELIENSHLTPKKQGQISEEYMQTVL
Thyrotropin-releasing hormone receptor (Homo sapiens), sequence (P34981 whole entry, looked up): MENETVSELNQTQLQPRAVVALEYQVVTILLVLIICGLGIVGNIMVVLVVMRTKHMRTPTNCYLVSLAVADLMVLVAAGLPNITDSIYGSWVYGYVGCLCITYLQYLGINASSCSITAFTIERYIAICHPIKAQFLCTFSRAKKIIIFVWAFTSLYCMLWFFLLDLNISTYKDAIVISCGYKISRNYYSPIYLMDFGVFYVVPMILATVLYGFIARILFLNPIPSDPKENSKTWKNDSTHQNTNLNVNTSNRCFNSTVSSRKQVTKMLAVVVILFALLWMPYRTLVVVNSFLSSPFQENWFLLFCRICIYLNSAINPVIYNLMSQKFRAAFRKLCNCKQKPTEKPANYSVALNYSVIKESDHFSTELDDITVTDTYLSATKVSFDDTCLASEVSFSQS
Progesterone receptor (Homo sapiens), sequence (P06401 whole entry, looked up): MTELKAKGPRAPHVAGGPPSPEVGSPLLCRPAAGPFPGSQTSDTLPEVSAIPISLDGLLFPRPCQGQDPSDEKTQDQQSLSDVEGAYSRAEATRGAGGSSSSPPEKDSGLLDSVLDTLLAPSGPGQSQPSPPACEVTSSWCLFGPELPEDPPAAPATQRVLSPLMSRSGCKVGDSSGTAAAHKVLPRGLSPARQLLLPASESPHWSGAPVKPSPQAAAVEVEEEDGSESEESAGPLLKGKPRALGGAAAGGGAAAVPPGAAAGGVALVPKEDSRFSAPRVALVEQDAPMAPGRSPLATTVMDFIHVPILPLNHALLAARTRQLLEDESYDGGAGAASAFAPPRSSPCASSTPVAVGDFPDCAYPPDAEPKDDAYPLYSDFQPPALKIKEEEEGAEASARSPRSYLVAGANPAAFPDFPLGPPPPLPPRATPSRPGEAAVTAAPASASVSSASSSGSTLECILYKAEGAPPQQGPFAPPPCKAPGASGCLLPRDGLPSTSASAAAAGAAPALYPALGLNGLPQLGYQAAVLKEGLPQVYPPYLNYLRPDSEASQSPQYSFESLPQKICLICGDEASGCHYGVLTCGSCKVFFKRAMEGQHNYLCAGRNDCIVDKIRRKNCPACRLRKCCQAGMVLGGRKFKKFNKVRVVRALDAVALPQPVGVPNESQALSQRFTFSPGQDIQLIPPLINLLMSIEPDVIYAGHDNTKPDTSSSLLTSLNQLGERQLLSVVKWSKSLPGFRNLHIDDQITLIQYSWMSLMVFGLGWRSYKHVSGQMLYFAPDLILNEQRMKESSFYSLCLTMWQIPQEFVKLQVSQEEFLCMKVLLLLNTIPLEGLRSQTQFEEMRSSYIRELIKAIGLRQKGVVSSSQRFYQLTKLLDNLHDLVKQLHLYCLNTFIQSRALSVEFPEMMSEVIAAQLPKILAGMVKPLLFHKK
Estrogen receptor (Homo sapiens), sequence (P03372 whole entry, looked up): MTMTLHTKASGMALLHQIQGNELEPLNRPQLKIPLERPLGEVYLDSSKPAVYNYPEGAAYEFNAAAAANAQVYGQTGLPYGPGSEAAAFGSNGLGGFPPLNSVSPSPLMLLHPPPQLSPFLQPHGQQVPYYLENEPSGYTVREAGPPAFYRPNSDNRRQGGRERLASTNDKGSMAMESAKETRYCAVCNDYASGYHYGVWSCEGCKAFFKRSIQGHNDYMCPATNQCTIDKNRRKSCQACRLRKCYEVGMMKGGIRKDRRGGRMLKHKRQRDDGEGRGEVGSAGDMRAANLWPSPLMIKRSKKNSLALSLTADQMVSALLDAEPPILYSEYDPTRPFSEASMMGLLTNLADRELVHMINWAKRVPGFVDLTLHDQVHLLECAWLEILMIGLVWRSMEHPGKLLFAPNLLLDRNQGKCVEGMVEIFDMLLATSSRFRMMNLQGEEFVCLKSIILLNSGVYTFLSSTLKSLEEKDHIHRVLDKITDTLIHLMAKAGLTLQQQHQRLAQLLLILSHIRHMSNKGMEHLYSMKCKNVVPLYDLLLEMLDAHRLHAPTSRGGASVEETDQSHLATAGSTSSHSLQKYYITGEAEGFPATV

`CN(C)c1ccc(/C=C/c2ccc([N+](=O)[O-])cc2)cc1`: the activity change, negative = cytotoxicity in assay [1] was 4.91% [at 8.39 µM]; in assay [2], -2.6% [at 8.39 µM]; in [3], -2.95% [at 8.39 µM]; in assay [6], 3.06% [at 8.39 µM]; in assay [7] it was -5% [at 8.39 µM]; in [8], -0.149% [at 8.39 µM]. For the same compound, the activity change, negative = cytotoxicity in assay [10] was 8.79% [at 6.97 µM]. Also, in assay [4], the cAMP activity change is 6.39% [at 8.39 µM, active compounds read high]. Also, the activity change, negative = inhibition in assay [5] is -4.14% [at 8.39 µM]. Also, the viability change, negative = cytotoxic in assay [9] is -3.22% [at 6.97 µM]. Besides, the activation in assay [11] was -9.78% [at 6.97 µM]; in [13], 0.993% [at 5.23 µM]. In addition, the activity, negative = inhibition in assay [12] is -0.61% [at 4.65 µM].
As for `CCOC(=O)NCCOc1ccc(Oc2ccccc2)cc1`, the figures for the Potency in assay [1] and in [15] were 61.1 µM (active) and 17.2 µM (active), respectively. In addition, the Potency result in assay [3], in [14], in assay [4], in assay [5], in assay [6] and in assay [9] was “inactive” in each case. In addition, the Potency result in assay [11] and in assay [13] was “inactive” throughout. In addition, the compound was classed as inactive in [10] and in [12].
For `CCCCCCCCCCCCN1CCCCCC1=O`, the Potency result in assay [1], in [3], in assay [4], in [6], in assay [7] and in [9] was “inactive” each time. Also, the Potency result in assay [11] and in assay [13] was “inactive” throughout. In [2], the Potency is 30.6 µM (active). In addition, in [12], the compound was classed as inactive.
Take `CCOc1ccc(N)c([N+](=O)[O-])c1`: the Potency result in [2], in [3], in assay [14], in [4], in assay [5] and in [16] was “inactive” throughout. For the same compound, the Potency entry in assay [7], in [9], in [11] and in [13] was “inactive” in each case. In addition, the outcome in [10] and in assay [12] was inactive.
Consider `C#C[C@]1(O)CC[C@H]2[C@@H]3CCc4cc(OC5CCCC5)ccc4[C@H]3CC[C@@]21C`, for which the Potency result in [1], in assay [4], in [16], in assay [7], in [8] and in assay [9] was “inactive” in each case. Moreover, the Potency entry in assay [11] is “inactive”. Also, in assay [2], the Potency was 29.8 µM (active). In assay [10], the result was inactive.
In the case of `COCCCN1CCC(NC(=O)c2cc(Cl)c(N)c3c2OCC3)CC1`, the Potency result in [1], in assay [2], in [3], in assay [4], in assay [5] and in assay [6] was “inactive” each time. For the same compound, the Potency result in assay [16], in assay [15], in assay [7], in assay [8] and in assay [11] was “inactive” throughout. Further, the call in assay [10] was inactive.
